# Measurements reported in PubChem BioAssay (NCATS).
# Several values for one entry are separate records, joined by “and”; a condition that tells them apart may be missing. Equal values may be shown once. Inconclusive results are not listed. Where a call stands in place of a potency, no number is given. Activity calls are given as the source filed them. Unless noted, calls follow the shape of the dose curve; as a rule, active = well fitted curve in the direction sought with a large enough effect; inconclusive = small, poorly fitted or top-dose-only effect, or another doubt; inactive = no such curve, though single readings can be large; an effect the other way counts as inactive or inconclusive.
# Molecular target: Cytochrome P450 2C9 (Homo sapiens) (UniProt P11712)
# Sequence (P11712 whole entry, looked up): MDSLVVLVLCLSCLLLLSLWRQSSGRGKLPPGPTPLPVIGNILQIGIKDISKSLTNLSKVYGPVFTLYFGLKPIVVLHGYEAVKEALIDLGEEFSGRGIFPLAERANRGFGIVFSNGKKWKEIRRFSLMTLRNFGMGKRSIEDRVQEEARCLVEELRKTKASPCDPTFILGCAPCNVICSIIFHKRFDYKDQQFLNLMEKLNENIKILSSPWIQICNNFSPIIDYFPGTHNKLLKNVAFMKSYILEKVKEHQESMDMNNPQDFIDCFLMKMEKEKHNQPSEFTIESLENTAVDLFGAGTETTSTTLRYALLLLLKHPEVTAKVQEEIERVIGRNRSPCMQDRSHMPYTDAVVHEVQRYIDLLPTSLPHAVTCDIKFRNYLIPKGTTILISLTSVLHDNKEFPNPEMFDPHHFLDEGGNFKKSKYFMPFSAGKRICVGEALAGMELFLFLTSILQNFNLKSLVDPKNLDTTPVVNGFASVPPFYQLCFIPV
# Experiment: Cytochrome P450 family 2 subfamily C member 9 (CYP2C9) small molecule antagonists: luciferase biochemical (cell-free) qHTS assay (AID 1645842; active = well fitted curve in the direction sought with a large enough effect in the repeat runs; an effect the other way counts as inactive or inconclusive; also: nearly all actives have a fitted effect of over 55% in size)
# Settings: P450-Glo CYP2C9 enzyme assay, luciferin luminescence; series mostly up to 57.4 µM
# How it was run: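 P450-Glo CYP2C9 system: proluciferin substrate with enzyme in mix containing 0.4% BSA, 10 min at room temperature, then NADPH regeneration solution added and incubated 1 h at 37C. Detection reagent stopped reaction; luminescence read after 20 min as RLU.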
# Potency is read from the fitted curve at half-maximal effect.
row,SMILES,Potency
1,COc1ccc(C(=O)C2CCN(CC(=O)N(Cc3nc4c(c(=O)[nH]3)COCC4)CC3CC3)CC2)cc1,8.49 µM (active)
2,CCOc1cc(C(=O)N2CCC(N3CCN(C)CC3)CC2)ccc1Nc1ncc2c(n1)N(C1CCCC1)c1ccccc1C(=O)N2C,inactive
3,COc1cc(N2CCC(N3CCN(C)CC3)CC2)ccc1Nc1ncc(Cl)c(-c2c[nH]c3ccccc23)n1,19 µM (active)
4,CCN(CC)CCN(Cc1ccc(-c2ccc(C(F)(F)F)cc2)cc1)C(=O)Cn1c(SCc2ccc(F)cc2)nc(=O)c2c1CCC2,23.9 µM (active)

# System: not listed separately
# Experiment: Primary qHTS for inhibitors of nuclear receptor binding SET domain protein 2 (NSD2) in an isogenic RCH-ACV NSD2 p.E1099K mutant (9B) (AID 1645876); also: nearly all actives have a fitted effect of over 70% in size
# Settings: RCH-ACV (leukaemia line) NSD2 E1099K (9B) viability, CellTiter-Glo, 72 h; series mostly up to 44.9 µM
SMILES,Potency,outcome
CC1(C)CCCC2(C)C(C(=O)O)=CCC12 (stereo unspecified),inactive,
CC(=O)OC[C@H]1O[C@H](O[C@]2(CO)O[C@H](CO)[C@@H](OC(=O)/C=C/c3ccccc3)[C@@H]2O)[C@H](O)[C@@H](O)[C@@H]1O,inactive,
C=CC(C)(C)c1[nH]c2ccccc2c1C[C@@H]1NC(=O)[C@H](Cc2c[nH]c3ccccc23)NC1=O,inactive,
C[C@@H]1C(=O)OC[C@H]2C(C(=O)O)=C[C@@H]3CC(C)(C)C[C@]312,inactive,
CC(C)CCC[C@@H](C)[C@H]1CC[C@H]2[C@@H]3CC(=O)[C@H]4C[C@@H](O)CC[C@]4(C)[C@H]3CC[C@]12C,inactive,
CC1CCC2(C(=O)O)CCC3(C)C(=CCC4C5(C)CCC(OC(=O)/C=C/c6ccccc6)C(C)(C)C5CCC43C)C2C1C (stereo unspecified),inactive,
O=C(/C=C\c1ccc(O)cc1)N[C@@H](Cc1ccc(O)cc1)C(=O)O,inactive,
CC1C(OC(=O)c2ccccc2)C(O)C2C(C(=O)O)=COC(OC3OC(CO)C(O)C(O)C3O)C12 (stereo unspecified),inactive,
O=C(N/N=C/c1ccc(O)c(O)c1)c1cc2ccccc2cc1O,6.82 µM (active),
C=C1C(OC(=O)/C(C)=C\C)[C@@]23CCC4[C@@](C)(CCC[C@@]4(C)C(=O)O)C2CC[C@H]1C3OC(C)=O (stereo partly specified),inactive,
CCc1c(C)nc2c(-c3cnn(-c4cc(CO)ccn4)c3)c[nH]n2c1=O,inactive,
COc1ccc(CN2C(=O)C(=O)c3cc(S(=O)(=O)N4CCC[C@H]4COc4cccnc4)ccc32)cc1,inactive,
Cc1c(NC(=O)c2cc(C(N)=O)nc3cc(F)ccc23)c(C(F)(F)F)nn1Cc1ccc(C#N)cc1,inactive,
CCc1c(-c2ccccc2)c(-c2ccccc2)nn1-c1ccccc1-c1cccc(OCC(=O)O)c1,inactive,
CC(C)(O)C1CCC(C)(C2CCC3(C)C4CCC5C(C)(C(=O)OC6OC(CO)C(O)C(O)C6O)C(O)CC(O)C56CC46CCC23C)O1 (stereo unspecified),inactive,
O=C(O)/C=C/c1ccc(-c2ccc(O)c(C34CC5CC(CC(C5)C3)C4)c2)cc1,0.325 µM (active),
O=C(c1ccc(/C=C/c2n[nH]c3ccccc23)cc1)N1CCNCC1,649 nM (active) and 2.63 µM (active),
C=C(C)C(=O)OC1CC2(C)OC(=CC2=O)C(=C)CC2OC(=O)C(COC)C12 (stereo unspecified),4.01 µM (active),
CC1(C)C=CN2C(=O)C3=CCCN3C(=O)[C@@H]2C[C@@]12Nc1ccccc1C2=O,inactive,
C[C@@H]1O[C@@H](O[C@@H]2[C@@H](O)[C@@H](O[C@]3(CO)O[C@H](CO)[C@@H](O)[C@@H]3OC(=O)/C=C/c3ccc(O)cc3)O[C@H](CO)[C@H]2OC(=O)/C=C/c2ccc(O)cc2)[C@H](O)[C@H](O)[C@H]1O[C@@H]1O[C@@H](C)[C@H](O[C@@H]2OC[C@](O)(CO)[C@H]2O)[C@@H](O)[C@H]1O,,inactive [at 9.23 µM]
COc1cc(C)c(C(=O)O[C@H]2[C@@H](OC(C)=O)[C@H](n3ccc(=O)[nH]c3=O)O[C@@H]2CO)c(OC)c1,inactive,
NC1CCCCN(c2c(F)cc3c(=O)c(C(=O)O)cn(C4CC4)c3c2Cl)C1 (stereo unspecified),inactive,
O=C(OC[C@H]1O[C@H](O[C@]2(CO)O[C@H](CO)[C@@H](O)[C@@H]2O)[C@H](O)[C@@H](O)[C@@H]1O)c1ccccc1,inactive,
COc1ccc(C(=O)C2CCN(CC(=O)N(Cc3nc4c(c(=O)[nH]3)COCC4)CC3CC3)CC2)cc1,inactive,
CCOc1cc(C(=O)N2CCC(N3CCN(C)CC3)CC2)ccc1Nc1ncc2c(n1)N(C1CCCC1)c1ccccc1C(=O)N2C,1.15 µM (active) and 1.86 µM (active),
C=C1CCC2C(C)(COC(C)=O)CCCC2(C)C1CCC(C)CC(=O)O (stereo unspecified),inactive,
COc1cc(N2CCC(N3CCN(C)CC3)CC2)ccc1Nc1ncc(Cl)c(-c2c[nH]c3ccccc23)n1,1.15 µM (active),
